Results reported in PubChem BioAssay (Tox21).
Inconclusive results are not listed. Activity calls are given as the source filed them. Unless noted, calls follow the shape of the dose curve; as a rule, active = well fitted curve in the direction sought with a large enough effect in the repeat runs; inconclusive = weak or mixed curves; inactive = no such curve, though single readings can be large; an effect the other way counts as inactive or inconclusive.

Columns and labels:
[1] = qHTS assay for small molecules that induce genotoxicity in human embryonic kidney cells expressing luciferase-tagged ATAD5 (AID 651632); also: nearly all actives have a fitted effect of over 15% in size
Procedure, shortened: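 HEK293T cells carrying a luciferase reporter tagged to ATAD5 were exposed to compound or DMSO vehicle for 16 hr at 37C, 5% CO2. Amplite was added, and after 30 min at room temperature luciferase activity was read as a marker of ATAD5 induction.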

[2] = qHTS assay for small molecules that induce genotoxicity in human embryonic kidney cells expressing luciferase-tagged ATAD5 - cell viability (AID 651634; calls by dose curve; also: nearly all actives have a fitted effect of over 25% in size; also: potency is read from the fitted curve at half-maximal effect)
Procedure, shortened: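 HEK293T cells expressing luciferase-tagged ATAD5 were exposed to compound or DMSO for 15.5 hr at 37C, 5% CO2. Viability was then read as live-cell protease activity by CellTiter-Fluor fluorescence after 30 min at 37C.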

[3] = qHTS assay for small molecule disruptors of the mitochondrial membrane potential - cell viability (AID 720634; calls by dose curve; also: nearly all actives have a fitted effect of over 20% in size; also: potency is read from the fitted curve at half-maximal effect)
Procedure, shortened: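 HepG2 cells seeded overnight at 37 C, then exposed to compound or DMSO for 1 hr at 37 C, 5% CO2. m-MPI dye added, then CellTiter-Glo for 30 min at room temperature; viability read as ATP luminescence.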

[4] = qHTS assay for small molecule disruptors of the mitochondrial membrane potential (AID 720635); also: potency is read from the fitted curve at half-maximal effect
Procedure, shortened: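 HepG2 cells exposed to compound 1 hr at 37C, then Mito-MPS dye 30 min. Ratio read of aggregate (540/590 nm) versus monomer (490/535 nm) fluorescence.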

[5] = qHTS assay to test for compound auto fluorescence at 590 nm (red) in HepG2 cells (AID 720674)
Procedure, shortened: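 Seeding: 2,000 HepG2 cells/well, MEM/10% FBS, overnight 37 C. Dosing: compound vs DMSO. Incubation: 1 hr, 37 C, 5% CO2. Read: fluorescence 540 ex/590 em, Rose Bengal sodium as red reference.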

[6] = qHTS assay to test for compound auto fluorescence at 535 nm (green) in HepG2 cells (AID 720675)
[7] = qHTS assay to test for compound auto fluorescence at 460 nm (blue) in HEK293 cells (AID 720678)
Procedure, shortened: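 Auto fluorescence in the blue band was quantified as triamterene equivalency. HEK293 cells were seeded at 2,000/well, dosed after a 4-5 hr attachment, and kept overnight at 37C before the 405/460 nm reading.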

[8] = qHTS assay to test for compound auto fluorescence at 590 nm (red) in HEK293 cells (AID 720679)
Procedure, shortened: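 Autofluorescence equivalency to Rose Bengal sodium, 540/590nm, in HEK293 cells exposed overnight to 23 nL compound per well.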

[9] = qHTS assay to test for compound auto fluorescence at 535 nm (green) in HEK293 cells (AID 720680)
[10] = qHTS assay to test for compound auto fluorescence at 460 nm (blue) in HEK293 cell free culture (AID 720681)
Procedure, shortened: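 Compounds were added to cell-free DMEM with 10% FBS and fluorescence read directly. The blue channel used 405 nm excitation and 460 nm emission, with triamterene as the reference fluorophore.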

[11] = qHTS assay to test for compound auto fluorescence at 535 nm (green) in HEK293 cell free culture (AID 720682)
Procedure, shortened: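 Steps: dispense DMEM/10% FBS into empty wells; pin in compound or DMSO; measure fluorescence at 485/535 nm. Values are fluorescein equivalents.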

[12] = qHTS assay to test for compound auto fluorescence at 590 nm (red) in HEK293 cell free culture (AID 720683)
Procedure, shortened: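 Cell-free wells of DMEM with 10% FBS received compound, and intrinsic fluorescence was read at excitation/emission 540/590 nm. Values expressed as equivalence to Rose Bengal sodium.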

[13] = qHTS assay to test for compound auto fluorescence at 590 nm (red) in HepG2 cell free culture (AID 720684)
Procedure, shortened: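 Compound was pinned into wells holding MEM with 10% FBS and no cells, and red fluorescence was read at Ex/Em 540/590 nm. Signal is expressed as auto fluorescence equivalency relative to Rose Bengal sodium.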

[14] = qHTS assay to test for compound auto fluorescence at 460 nm (blue) in HepG2 cell free culture (AID 720685)
Procedure, shortened: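 Compound (23 nL) or DMSO pinned into cell-free MEM with 10% FBS; blue fluorescence read at 405/460 nm excitation/emission, expressed as auto-fluorescence equivalency to triamterene.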

[15] = qHTS assay to test for compound auto fluorescence at 535 nm (green) in HepG2 cell free culture (AID 720686)
[16] = qHTS assay to test for compound auto fluorescence at 460 nm (blue) in HepG2 cells (AID 720687)
Procedure, shortened: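 HepG2 cells in MEM with 10% FBS, attached overnight at 37 C, were exposed to compound or DMSO for 1 hr at 37 C, 5% CO2. Blue fluorescence was read at 405/460 nm, with triamterene as reference fluorophore.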

[17] = target: Glucocorticoid receptor (Homo sapiens) (UniProt P04150); assay: qHTS assay to identify small molecule agonists of the glucocorticoid receptor (GR) signaling pathway (AID 720691; active = well fitted activation curve with a large enough effect in the signal ratio in the repeat runs, not every such curve was filed as active; the % refers to the signal ratio); details: GR-bla HeLa, beta-lactamase reporter ratio, 18 h; activation: at 62.4 µM (top of the series)
Procedure, shortened: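 GR-bla HeLa cells (beta-lactamase reporter under glucocorticoid response element) were plated 4 h at 37 C/5% CO2, given compounds in DMSO, and incubated 18 h at 37 C. LiveBLAzer B/G FRET substrate was added for 2 h at room temperature, then fluorescence intensity read.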

[18] = target: Glucocorticoid receptor (Homo sapiens) (UniProt P04150); assay: qHTS assay to identify small molecule antagonists of the glucocorticoid receptor (GR) signaling pathway (AID 720692; active = well fitted inhibition curve with a large enough effect in the signal ratio in the repeat runs, not every such curve was filed as active; the % refers to the signal ratio)
Procedure, shortened: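 GR-bla HeLa cells (beta-lactamase reporter under glucocorticoid response element) were pre-plated 4 h at 37 C, treated with compounds plus 5 nM dexamethasone (final) for 18 h, then read by LiveBLAzer B/G FRET fluorescence after 2 h.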

[19] = qHTS assay for small molecule agonists of the p53 signaling pathway - cell viability (AID 651633; calls by dose curve;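 also: p53RE-bla HCT reporter cells with a stable beta-lactamase p53 reporter; nearly all actives have a fitted effect of over 30% in size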)
Procedure, shortened: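 p53RE-bla cells were treated with compound for 16 hours at 37 C. Cytotoxicity was then measured as CellTiter-Glo luminescence after 30 min at room temperature.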

Measured: Potency

Sequence of Glucocorticoid receptor (Homo sapiens) (P04150 whole entry, looked up): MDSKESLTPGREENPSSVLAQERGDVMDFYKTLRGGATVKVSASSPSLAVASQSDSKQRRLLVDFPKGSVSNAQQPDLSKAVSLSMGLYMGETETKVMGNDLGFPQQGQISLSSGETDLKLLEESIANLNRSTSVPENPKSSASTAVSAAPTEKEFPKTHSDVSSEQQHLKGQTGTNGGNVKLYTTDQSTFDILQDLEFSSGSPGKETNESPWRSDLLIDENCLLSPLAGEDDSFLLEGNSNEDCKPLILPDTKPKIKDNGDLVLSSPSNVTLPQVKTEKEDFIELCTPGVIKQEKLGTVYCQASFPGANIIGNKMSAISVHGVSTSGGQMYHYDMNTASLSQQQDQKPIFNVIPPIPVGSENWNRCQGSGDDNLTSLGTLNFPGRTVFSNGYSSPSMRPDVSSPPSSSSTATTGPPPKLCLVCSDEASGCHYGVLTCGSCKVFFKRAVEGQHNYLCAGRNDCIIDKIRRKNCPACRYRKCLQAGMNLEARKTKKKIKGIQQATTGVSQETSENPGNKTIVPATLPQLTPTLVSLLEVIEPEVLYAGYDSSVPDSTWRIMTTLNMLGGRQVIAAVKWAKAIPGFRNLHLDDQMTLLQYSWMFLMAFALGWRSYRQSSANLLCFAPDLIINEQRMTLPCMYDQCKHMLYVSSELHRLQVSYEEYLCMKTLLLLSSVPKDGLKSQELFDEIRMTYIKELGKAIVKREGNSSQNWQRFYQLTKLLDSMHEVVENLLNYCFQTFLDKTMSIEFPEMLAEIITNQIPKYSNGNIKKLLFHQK

C[C@@H]1CCC2[C@@H](C)[C@@H](O)O[C@@H]3O[C@@]4(C)CC[C@@H]1[C@@]23OO4 (stereo partly specified)
active: [2] 13.3 µM
not listed: [19]
inactive: all other assays above

CC1=C(C(=O)OCCN(Cc2ccccc2)c2ccccc2)C(c2cccc([N+](=O)[O-])c2)C(P2(=O)OCC(C)(C)CO2)=C(C)N1 (stereo unspecified)
active: [4] 26.6 µM
not listed: [2] | [17] | [18]
inactive: all other assays above

COc1ccccc1N1CCN(CCCC(=O)c2ccc(F)cc2)CC1
not listed: [4] | [6] | [18] | [19]
inactive: all other assays above

CCCCCCCCCCCCCCCCCC[N+](C)(C)CCC[Si](OC)(OC)OC
not listed: [4] | [17] | [18] | [19]
inactive: all other assays above

O=C(O)C1CCCN1 (stereo unspecified)
not listed: [1] | [18]
inactive: all other assays above

CC1(C)S[C@@H]2[C@H](NC(=O)[C@H](NC(=O)N3CCN(S(C)(=O)=O)C3=O)c3ccccc3)C(=O)N2[C@H]1C(=O)O
not listed: [4] | [19]
inactive: all other assays above

CCCCC[C@H](O)/C=C/[C@H]1[C@H](O)CC(=O)[C@@H]1CCCCCCC(=O)O
not listed: [4] | [7] | [14] | [17] | [18] | [19]
inactive: all other assays above

CCOC(=O)C1=C(COCCN)NC(C)=C(C(=O)OC)C1c1ccccc1Cl (stereo unspecified)
not listed: [4] | [17] | [19]
inactive: all other assays above

CN1CCN(CCCN2c3ccccc3Sc3ccccc32)CC1
not listed: [4] | [19]
inactive: all other assays above

CCC(=O)O[C@@H]1CC(=O)O[C@H](C)C/C=C/C=C/[C@H](O)[C@H](C)C[C@H](CC=O)[C@H](O[C@@H]2O[C@H](C)[C@@H](O[C@H]3C[C@@](C)(O)[C@@H](OC(=O)CC)[C@H](C)O3)[C@H](N(C)C)[C@H]2O)[C@H]1OC
not listed: [4] | [19]
inactive: all other assays above

CCC(=O)NCCC1CCc2ccc3c(c21)CCO3 (stereo unspecified)
not listed: [4] | [17] | [19]
inactive: all other assays above

CCOC(=O)[C@H](CS)NCCN[C@@H](CS)C(=O)OCC
not listed: [4] | [19]
inactive: all other assays above

Clc1ccc(COC(Cn2ccnc2)c2ccc(Cl)cc2Cl)c(Cl)c1 (stereo unspecified)
not listed: [4] | [17] | [19]
inactive: all other assays above

CN1CCN(C2=Nc3ccccc3Cc3ccccc32)CC1
not listed: [4] | [19]
inactive: all other assays above

CC(C)N=c1cc2n(-c3ccc(Cl)cc3)c3ccccc3nc-2cc1Nc1ccc(Cl)cc1
not listed: [4] | [18] | [19]
inactive: all other assays above

CO[C@H]1C[C@@H]2CC[C@@H](C)[C@@](O)(O2)C(=O)C(=O)N2CCCC[C@H]2C(=O)O[C@H]([C@H](C)C[C@@H]2CC[C@@H](OC(=O)C(C)(CO)CO)[C@H](OC)C2)CC(=O)[C@H](C)/C=C(\C)[C@@H](O)[C@@H](OC)C(=O)[C@H](C)C[C@H](C)/C=C/C=C/C=C/1C
not listed: [1] | [17] | [18]
inactive: all other assays above

CC(C)(C)NC(=O)[C@H]1CC[C@H]2[C@@H]3CC=C4C=C(C(=O)O)CC[C@]4(C)[C@H]3CC[C@]12C
not listed: [4] | [17] | [18] | [19]
inactive: all other assays above

C#C[C@]1(O)CC[C@H]2[C@@H]3CCC4=C(CCC(=O)C4)[C@H]3CC[C@@]21C
not listed: [4] | [17] | [18] | [19]
inactive: all other assays above

O=C1NCCN1c1ncc([N+](=O)[O-])s1
not listed: [4] | [14] | [18] | [19]
inactive: all other assays above

CC(C)(C)c1ccc(CN2CCN(C(c3ccccc3)c3ccc(Cl)cc3)CC2)cc1 (stereo unspecified)
not listed: [2] | [4] | [18] | [19]
inactive: all other assays above

CC(=O)[C@@]1(O)CC[C@H]2[C@@H]3C=C(Cl)C4=CC(=O)CC[C@]4(C)[C@H]3CC[C@@]21C
not listed: [4] | [17] | [18] | [19]
inactive: all other assays above

CCN(CC)CCOc1ccc(-c2nc3cc(Cl)ccc3s2)cc1
not listed: [4] | [18] | [19]
inactive: all other assays above

C=C1C(=C/C=C2\CCC[C@]3(C)[C@@H]([C@H](C)/C=C/[C@H](C)C(C)C)CC[C@@H]23)C[C@@H](O)C[C@@H]1O
not listed: [4] | [17] | [18] | [19]
inactive: all other assays above

O=C(O)c1cc(N=Nc2ccc(O)c(C(=O)O)c2)ccc1O
not listed: [4] | [18] | [19]
inactive: all other assays above

CC(CN(C)C)CN1c2ccccc2Sc2ccc(C(F)(F)F)cc21 (stereo unspecified)
not listed: [4] | [6] | [18] | [19]
inactive: all other assays above

CCCCCCCC(=O)CC[C@@H]1[C@@H](C/C=C\CCCC(=O)OC(C)C)[C@@H](O)C[C@H]1O
active: [3] 26.6 µM
not listed: [2] | [4] | [17] | [18] | [19]
inactive: all other assays above

CCc1ccc2c(c1)N(CC(C)CN(C)C)c1ccccc1S2 (stereo unspecified)
active: [2] 33.5 µM
not listed: [4] | [18] | [19]
inactive: all other assays above
